NS1 function inh – influenza NS1 inhibition | 0.4% of 270,000 active | Potency, µM (titrated, usually from 46.1 µM), without a hit: top-dose activity, positive = more growth; calls by dose curve; further: potency means the concentration at half of the fitted maximal effect; actives are rising curves; nearly all actives have a fitted effect of over 50% in size
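Compounds were scored for reversing the slow growth caused by influenza A NS1 in S. cerevisiae, measured by optical density at 600 nm. Assay medium contained 2% galactose at pH 6.0; NS1-free yeast of the same strain were the positive control.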
Pf growth 96h – P. falciparum growth inhibition at 96 hours | P. falciparum luciferase reporter growth, 96 h | Potency, µM (top dose mostly 28.7 µM), inactives show at the top dose activity change, negative = inhibition, most hits filed as inhibitors | 6.9% of 320,000 active | AID 504834; further: potency means the concentration at half of the fitted maximal effect; on the % scale 0 is the no-effect control and ±100 the full control effect
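Compounds incubated with erythrocytes infected by luciferase-expressing P. falciparum (2% hematocrit, 0.05% parasitemia final) for 96 hours, 37 C in 5% CO2. Growth inhibition scored as decreased luciferase luminescence.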
Pf growth 48h – P. falciparum growth inhibition at 48 hours (one generation); P. falciparum luciferase growth in erythrocytes, 48 h; Potency, µM (series often up to 28.7 µM), for inactives: at the highest dose activity change, negative = inhibition, actives largely listed as inhibitors; 5.9% of 310,000 active; AID 504832; further: potency means the concentration at half of the fitted maximal effect; on the % scale 0 is the no-effect control and ±100 the full control effect
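Luminescence readout; reporter = integrated firefly luciferase in P. falciparum. RBC culture at 2% hematocrit, 0.1% parasitemia final, 37 C/5% CO2; decreased signal taken as growth inhibition.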
CHX counter – counter-screen for Shiga toxin inhibitors: cycloheximide protein synthesis inhibition; cell reporter, cycloheximide protein synthesis inhibition counterscreen; AID 2314; max response, %; 12% of 300,000 active; in the data active means max response mostly above about 13%, no sharp cut-off; inactive means mostly below about 14%; further: read at 38.3 µM for the half of the compounds with a filed dose; 0% is about no effect
Shiga toxin inh – inhibitors of Shiga toxin in Vero cells | Vero cells, Shiga toxin protein synthesis inhibition reporter | inhibition, % at 38.7 µM | 9.2% of 290,000 active | AID 2315; in the data active means inhibition mostly above about 28%, no sharp cut-off; inactive means mostly below about 43%; further: 0% is about no effect
* marks the source's active call; other numbers are inactive results; i = inactive; ? = inconclusive; . = not tested or not shown; + = active, no number; [ ] = another dose, or the depositor's remark. Shown are actives, neighbours in structure and some others; about 21% of the full set was active somewhere. Unless noted, the call rests on the fitted dose curve; in most records, active means well fitted inhibition curve with a large enough effect; inconclusive means small, poorly fitted or top-dose-only effect, or another doubt; inactive means no such curve, though single readings can be large or run the other way.

SMILES	NS1 function inh	Pf growth 96h	Pf growth 48h	CHX counter	Shiga toxin inh
Cc1ccc(Cn2ncc3c4sc(C)cc4n(C)c3c2=O)cc1	.	.	.	7.5	-10.8
CCCCSc1nnc(-c2ccc(C)cc2)n1C	-10.4%	29.7%	59.9%	40.0*	103.5*
c1coc(-c2nnc(SCc3cn4ccccc4n3)o2)c1	-14.2%	-7.5%	.	-1.1	-1.7
CCN1CCN(S(=O)(=O)c2ccc(Cl)c(C(=O)Nc3cc(Cl)ccc3N3CCOCC3)c2)CC1	-6.1%	13.1µM*	?	-1.7	-2.5
COc1ccc(O)c(C(=O)c2cnc3c(c2)c(C)nn3CCO)c1	10.1%	?	?	-2.9	-0.6
O=C(Cc1cccc(C(F)(F)F)c1)N1CCN(CC(=O)N2CCCC2)CC1	.	?	13.1µM*	.	.
CN(C)c1nc(N)nc(-c2nc3ccccc3s2)n1	-7.0%	.	136.3%	39.4*	100.8*
CCCCC[C@]12Cc3cc(OC)c(OC)cc3C(O1)c1c(cc(C)n(-c3ccccc3)c1=O)O2	14.4%	36.5%[5.75 µM]	?	0.6	i
Cc1noc(NS(=O)(=O)c2ccc(N/C=C\C(=O)c3ccccc3)cc2)c1C	.	?	31.6%	45.7*	118.4*
CCc1cccc(CC)c1NC(=O)Cn1c(-c2ccccc2Cl)nc2ccccc21	7.6%	5.0%	38.8%	22.3*	37.2*
C(#CCN1CCCCC1)COCc1ccccc1	-0.8%	19.5%	20.0%	17.1*	57.7
COc1ccc(C(=O)NC(C(=O)NCC(=O)Nc2c(C)cccc2C)C(C)C)cc1 (centres undefined)	8.8%	?	-9.0%	-2.2	-3.1
O=C(CSc1cccc[n+]1[O-])c1cccs1	.	?	1.3%	-1.5	-5.5
CCOc1cc(C(=O)Nc2ncn[nH]2)cc(OCC)c1OCC	.	?	-3.7%	3.1	-11.1
CCOc1ccc(NC(=O)CCNC(=O)N2C[C@H]3C[C@@H](C2)c2cccc(=O)n2C3)cc1	-2.9%	37.5%	4.2%	-2.3	-2.6
O=C(CNCCc1ccc(Cl)cc1)Nc1ccc(C(=O)N2CCCCC2)cc1	4.1%	11.4%	?	-3.6	-12.7
O=C(c1ccc(-c2ccccc2)cc1)C1CCCN(C(=O)Cn2cncn2)C1 (centres undefined)	-2.5%	?	1.0%	-1.0	-11.8
O=S(=O)(Nc1cccc(S(=O)(=O)N2CCCC2)c1)c1cccc(Br)c1	.	-16.2%	-6.8%	.	.
Cc1ccc(C(=O)OCC(=O)N2CCc3ccccc32)cc1	-10.1%	65.8%	141.8%	34.2*	151.6*
CCOC(=O)CN(Cc1sccc1C)C(=O)Nc1ccc(OC)cc1OC	1.2%	0.0%	-0.2%	-1.4	4.0
COCCNC(=S)N(C)C1(c2ccccc2Cl)CCCCC1=O (centres undefined)	.	-5.9%	-0.4%	5.9	19.3
COc1ccc(Cn2c(=O)[nH]c3cc(C(=O)N4CCN(Cc5ccccc5)CC4)ccc3c2=O)cc1	-21.4%	-1.5%	?	-0.8	11.2
O=C(NCCc1ccccn1)C1CCCN(S(=O)(=O)Cc2ccccc2)C1 (centres undefined)	-7.6%	3.7µM*	.	-1.7	-14.3
C#CCOCCOCCOCCNc1nc(N2CCN(C(=O)[C@H]([C@@H](C)CC)n3cc([C@@H](N)Cc4ccc(O)cc4)nn3)CC2)nc(N2CCN(C(=O)[C@H](CCCCN)n3cc([C@@H](N)CC(C)C)nn3)CC2)n1	2.1%	23.8%	37.6%	34.8*	-12.9
c1ccc2c(c1)oc1c(NCCCn3ccnc3)ncnc12	?	?	4.9%	-4.0	-11.2
SMILES	NS1 function inh	Pf growth 96h	Pf growth 48h	CHX counter	Shiga toxin inh
O=C(NCC(c1cccnc1)N1CCN(c2ccc(F)cc2)CC1)OCc1ccccc1 (centres undefined)	-39.9%	41.2%	.	8.5	-19.3
O=[N+]([O-])c1ccc2c(c1)nc1n2CCN(c2ccccc2)C1	-40.9%	?	?	37.2*	29.0*
COc1cccc(-c2nc(-c3ccccn3)no2)c1	-17.9%	?	33.6%	-10.5	-24.9
CSCCC(NC(=O)COc1ccccc1)C(=O)N1CCCC(C)C1 (centres undefined)	0.4%	28.9%	-1.8%	9.6	6.8
Fc1ccccc1CNCCc1ccc2c(c1)OCO2	-0.1%	14.8%	29.7%	2.8	22.7
CCOc1ccc(Cc2nccc3cc(OCC)c(OCC)cc23)cc1OCC	.	4.05µM*	?	.	.
Cc1cccc(C(=O)NNC(=O)C2CCN(C(=O)OC(C)(C)C)CC2)c1	2.8%	?	24.1%	6.4	-10.4
CCC(C(=O)NC1CC1)n1nc(C)c2c(C)n(-c3ccc(C)cc3)nc2c1=O (centres undefined)	8.9%	?	-1.4%	-0.6	-6.9
COc1cc(/C=N/NC(=O)c2[nH]nc3c2CCc2ccccc2-3)ccc1O	9.8%	?	54.6%	6.9	11.9
COC(=O)c1c(NC(NC(=O)CC(C)C)C(Cl)(Cl)Cl)sc2c1CCC2 (centres undefined)	8.4%	11.7µM*	?	10.7	9.4
Cc1ccc(S(=O)(=O)c2ncccc2[N+](=O)[O-])cc1	-108.8%	?	.	14.9	8.4
O=Cc1cccn1-c1ccc2ccccc2c1	-1.9%	6.2%	59.3%	29.5*	42.1*
Fc1ccc(-c2cnc(-c3cccs3)o2)cc1	4.9%	0.0%	328.9%	42.0*	134.5*
Cc1c(NS(=O)(=O)c2ccc(N)cc2)c(=O)n(-c2ccccc2)n1C	-5.8%	?	?	-2.8	-11.9
CC(=O)NC(CC(=O)OC(C)C(=O)Nc1ccc(Cl)cn1)c1ccccc1 (centres undefined)	.	21.5%	-8.6%	.	.
CCOc1ccccc1C1C2CCCCC2(O)CCN1C(=O)c1cccs1 (centres undefined)	10.3%	?	?	43.8*	55.4*
Nc1cc(Cl)ccc1Nc1ccncc1	2.9%	?	15.1%	-1.7	-11.2
CCOC(=O)c1c(NC(=S)NCC2CCCO2)sc(C)c1C (centres undefined)	.	49.8%	21.2%	-1.2	-10.9
COc1ccc(CNCCC(c2ccc(F)cc2)c2ccc(OC)cc2)cc1 (centres undefined)	-17.2%	?	?	-7.7	-17.2
Cc1cc(C(=O)CSc2nc3ccccc3c(=O)[nH]2)c(C)n1C	-8.7%	34.9%	15.1%	33.7*	132.5*
COc1ccc(NC(=O)Nc2cccc3ccccc23)cc1OC	26.6%	?	?	7.0	-3.7
CC(C)N1CCC(N2CCN(Cc3ccc(-c4ccc(Cl)cc4)o3)CC2CCO)CC1 (centres undefined)	-6.9%	?	2.33µM*	1.8	7.2
CCN(CC(=O)NCc1ccc(Cl)cc1)C(=O)c1ccc(S(=O)(=O)NCc2ccco2)cc1	2.1%	3.7%	-10.4%	59.0*	66.8*
CCCC(=O)NC(c1ccc(OC)c(OC)c1)c1cc(Cl)c2cccnc2c1O (centres undefined)	1.3%	?	9.28µM*	-2.7	1.0
Cn1c(NCc2ccccc2Cl)nc2ccccc21	1.3%	.	.	.	.
O=C(NCCc1ccccc1)C(c1ccncc1)N(C(=O)c1csnn1)C1CC1 (centres undefined)	15.4%	11.7µM*	-17.0%	-2.7	10.5
CCN(c1ccccc1)S(=O)(=O)c1ccc(Cl)c(NC(=O)COC(=O)c2cc(O)c3ccccc3c2O)c1	-40.1%	11.7µM*	13.1µM*	11.8*	36.1*
CC1CCCN(C(=O)C(=O)c2cn(CC(=O)N3CCCCCC3)c3ccccc23)C1 (centres undefined)	23.9%	11.7µM*	?	1.2	-0.8
